We go through 8 molecules from PubChem BioAssay AID602370 (National Center for Advancing Translational Sciences (NCATS), 2012).

The list shows a part of the results. Results filed as inconclusive are left out. The source made the active and inactive calls. The call rests on the fitted dose curve; in most records, active means well fitted inhibition curve with a large enough effect; inconclusive means small, poorly fitted or top-dose-only effect; inactive means no such curve, though single readings can be large or run the other way.

The target in the test is 4'-phosphopantetheinyl transferase Sfp (Bacillus subtilis (strain 168)) (UniProt P39135). As to the kind of experiment: qHTS Assay for Inhibitors of Bacillus subtilis Sfp phosphopantetheinyl transferase (PPTase): SAR Round 2. To be noted: purified Sfp enzyme, PPTase activity. The source says:
The covalent attachment of a phosphopantetheinyl (4'-PP) arm to a variety of synthases and other proteins is a key posttranslational protein modification. The 4'-PP is installed on the proteins post-translationally from coenzyme A (CoA) on a conserved serine residue by action of phosphopantetheinyl transferase (PPTase) enzymes. Phosphopantetheinylation is essential for synthase activity, and removal of the PPTase gene precludes natural product synthesis in microorganisms, or in the case of fatty acid biosynthesis, renders the organism unviable. PPTase enzymes belong to a distinct structural superfamily. Within bacteria, these enzymes are grouped into two classes based upon primary structure, the AcpS-Type and Sfp-Type PPTases.
Sfp-type PPTases, corresponding to an activator of surfactin production in Bacillus subtilis, are responsible for modifying type I polyketide and nonribosomal peptide synthases of prokaryotes. Sfp-type PPTases are responsible for the activation of a variety of pathogen-associated virulence factors. Among these compounds are toxins such as mycolactone from Mycobacterium ulcerans, siderophores such as vibriobactin from Vibrio cholerae or mycobactin from Mycobacterium tuberculosis, as well as the mycolic acids which form the waxy cell wall of Mycobacteria. The biosyntheses of these natural products are considered attractive targets for drug design.
In search of small molecule Sfp-PPTase inhibitors, a fluorescence quenching assay was developed for detection of Bacillus subtilis Sfp-PPTase enzymatic activity in a miniaturized high-throughput format. The consensus ybbr acceptor peptide […] was N-terminally labeled with Black Hole Quencher-2 (BHQ-2) and used in combination with rhodamine-labeled coenzyme A as a co-substrate.
Inhibition of Sfp-PPTase was detected by recording the fluorescence intensity change over a 30-minute reaction period at a 525 nm excitation and 598 nm emission. Reagents were supplied by Michael Burkart and Timothy Foley, University of California at San Diego.
NIH Chemical Genomics Center [NCGC]
NIH Molecular Libraries Probe Centers Network [MLPCN]
Assay Submitter (PI): Michale Burkart, University of California, San Diego
Assay Buffer: 50 mM Hepes-Na pH 7.6, 10 mM MgCl2, 0.01% Nonidet P-40, and 0.01% BSA.
3 uL of Sfp-PPTase enzyme (final concentration 15 nM) and 1 uL of substrate mixture (final concentration for rhodamine-CoA and BHQ-2-YbbR 5 uM and 12.5 uM, respectively) dispensed in columns 1, 2, 5 - 48. Columns 1 and 2 used to generate neutral control (uninhibited reaction)
Three uL of reagents, consisting of buffer (in columns 3 and 4 as negative control) and Sfp-PPTase (in columns 1, 2, 5 - 48) were dispensed into 1,536-well Greiner black solid bottom plate. Compounds (23 nL) were transferred via Kalypsys pintool equipped with 1,536-pin array. The plate was incubated for 15 min at room temperature, followed by the addition of 1 uL substrate to start the reaction. The plate was then centrifuged at 1000 rpm for 15 seconds, and the fluorescence intensity recorded on a ViewLux High-throughput CCD imager (Perkin-Elmer) using standard BODIPY optics (525 nm excitation and 598 nm emission). The plate was then incubated for 30 minutes, and a second read on the ViewLux was performed. The fluorescence intensity difference over the 30-minute period was used to calculate the respective reaction rate for each well.
(In general: Quantitative high-throughput screening tests each substance at several concentrations.)
Take `COc1cccc(NC(=S)N2CCN(c3ccccc3C(F)(F)F)CC2)n1`: the Potency was 3240 nM (active).
The same measure for `Cc1cc(C)nc(NC(=S)N2CCN(c3cccc(C#N)c3)CC2)c1`: 1620 nM (active); for `Cc1cc(C)nc(NC(=S)N2CCN(c3ccc4nonc4c3)CC2)c1`: 6460 nM (active).
Turning to `COc1ccnc(NC(=S)N2CCN(c3ncc(C(F)(F)F)cc3Cl)CC2)c1`, the Potency is 290 nM (active).
With `Cc1cc(C)nc(NC(=S)N2CCN(c3cccc(C(F)(F)F)c3)CC2)c1` the figure was 510 nM (active); with `Cc1ccc(N2CCN(C(=S)Nc3cc(C)ccn3)CC2)cc1`, 5130 nM (active); with `Cc1cc(C)nc(NC(=S)N2CCN(c3ccc(Cl)cc3C(F)(F)F)CC2)c1`, 580 nM (active).
For `Cc1cc(C)nc(NC(=S)N2CCN(c3ccc(Cl)cc3F)CC2)c1`, the Potency was 910 nM (active).
